The nature of assay [1]: ATG_GLI_CIS: Attagene CIS-FACTORIAL HepG2 Assay for human Zinc Finger Protein GLI1 (AID 2282945). The note with it: HepG2, Attagene cis-factorial reporter mRNA, GLI element; actives raise or lower the signal. The gist of the method: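 Transiently transfected HepG2 cells report endogenous transcription factor activity via cis-element-driven reporter units. After 24 h compound exposure, reporter mRNA was measured by RT-PCR with capillary electrophoresis; bidirectional fitting against DMSO baseline.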

Assay [2] in a line: ATG_GRE_CIS: Attagene CIS-FACTORIAL HepG2 Assay for human Glucocorticoid Response Elements (GRE) (AID 2282947). The note with it: HepG2 GRE cis-reporter, Attagene multiplex mRNA; actives raise or lower the signal. In outline: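 Read-out: fluorescent reporter-transcript fragments separated by capillary electrophoresis after RT-PCR. Transiently transfected HepG2 cells carrying cis-element-driven reporter units were dosed for 24 h; gain or loss of signal fitted against DMSO control.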

A short description of assay [3]: ATG_ISRE_CIS: Attagene CIS-FACTORIAL HepG2 Assay for human Interferon Regulatory Factor 1 (IRF1) binding to an Interferon-Stimulated Response Element (ISRE) (AID 2282948). The note with it: HepG2 ISRE cis-reporter (Attagene), mRNA transcription readout; actives raise or lower the signal. In outline: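 Endogenous transcription factor activity read as reporter transcript abundance via RT-PCR and capillary electrophoresis. HepG2 cells transiently transfected, 24 h chemical exposure. Gain or loss fitted against DMSO baseline.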

Assay [4] in a line: ATG_M_32_CIS: Attagene CIS-FACTORIAL HepG2 Assay for M32 Transcription Factor (Internal Marker) (AID 2282949).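 Also: background control marker of the multiplexed CIS panel rather than a real target.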 The note with it: HepG2 Attagene cis-factorial M32 reporter, mRNA; actives raise or lower the signal. In outline: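 Transient MRTU transfection of HepG2; 24 h compound treatment; TriZol RNA, oligo(dT) RT, reporter PCR, 6-FAM primer extension, HpaI cut, CE. Gain/loss of signal vs DMSO.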

The nature of assay [5]: ATG_M_06_CIS: Attagene CIS-FACTORIAL HepG2 Assay for M06 Transcription Factor (Internal Marker) (AID 2282950). The note with it: HepG2 Attagene CIS-FACTORIAL M06 internal marker reporter; actives raise or lower the signal. In outline: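 Internal background marker within multiplexed cis-reporter HepG2 system. Cells transiently transfected, dosed 24 h; reporter mRNA measured by RT-PCR, HpaI digestion and capillary electrophoresis. Bidirectional fit relative to DMSO.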

Assay [6] concerns the target Hypoxia-inducible factor 1-alpha (Homo sapiens) (UniProt Q16665). Put plainly: ATG_HIF1a_CIS: Attagene CIS-FACTORIAL HepG2 Assay for human Hypoxia Inducible Factor 1 (HIF1A) (AID 2282951). The note with it: HepG2 Attagene cis-factorial HIF1a reporter transcription; actives raise or lower the signal. In outline: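 After 24 h chemical exposure of reporter-transfected HepG2 cells, reporter cDNA was PCR-amplified, labelled by 6-FAM primer extension (2 min 95 C, 20 s 68 C, 10 min 72 C), HpaI-cut (2 h, 37 C) and analysed by CE.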

For assay [7], the target named is Heat shock factor protein 1 (Homo sapiens) (UniProt Q00613). Put plainly: ATG_HSE_CIS: Attagene CIS-FACTORIAL HepG2 Assay for human Heat Shock Transcription Factor 1 (HSE) (AID 2282953). The note with it: HepG2 HSE cis-reporter, Attagene RNA transcription; actives raise or lower the signal. The gist of the method:
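HepG2 cells transfected with cis-promoter reporter units sensing endogenous transcription factor activity; reporter mRNA quantified 24 h post-dose by RT-PCR and capillary electrophoresis of 6-FAM-labelled products. Bidirectional fitting against DMSO.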

Assay [8] is described as follows: ATG_MRE_CIS: Attagene CIS-FACTORIAL HepG2 Assay for human Metal Responsive Element (MRE) (AID 2282954). The note with it: HepG2 MRE cis-reporter transcription, Attagene multiplex; actives raise or lower the signal. In outline:
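RT-PCR/capillary electrophoresis readout of reporter mRNA, 24 h post-dosing, in HepG2 cells transfected with multiplexed cis-regulated reporter constructs. Gain or loss of signal fitted bidirectionally against DMSO baseline.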

The nature of assay [9]: ATG_PBREM_CIS: Attagene CIS-FACTORIAL HepG2 Assay for human Phenobarbital-responsive Enhancer Module (PBREM) (AID 2282955). The note with it: HepG2 PBREM cis-reporter, Attagene multiplexed transcription; actives raise or lower the signal. The gist of the method:
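Measures endogenous factor action on a phenobarbital-responsive enhancer module. HepG2 transiently carrying cis reporters, 24 h treatment, mRNA read-out by RT-PCR plus capillary electrophoresis.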

Assay [10] concerns the target Paired box protein Pax-6 (Homo sapiens) (UniProt P26367). The assay is described as follows: ATG_Pax6_CIS: Attagene CIS-FACTORIAL HepG2 Assay for human Paired Box 6 (PAX6) (AID 2282956). The note with it: HepG2 CIS-FACTORIAL PAX6 reporter transcription, RNA readout; actives raise or lower the signal. In outline:
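Read-out is reporter transcript level, measured by RT-PCR with fluorescent primer extension and capillary electrophoresis after 24 h dosing of transfected HepG2 cells. Activity in either direction fitted relative to DMSO control.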

A short description of assay [11]: ATG_PPRE_CIS: Attagene CIS-FACTORIAL HepG2 Assay for human Peroxisome Proliferator-activated Response Element (PPRE) (AID 2282958). The note with it: HepG2 PPRE cis-element reporter, Attagene transcription factor profiling; actives raise or lower the signal. In outline:
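PPRE activity in HepG2: transient cis-reporter transfection, 24 h compound incubation, reporter mRNA by RT-PCR and CE fluorescence; gain/loss fitted against DMSO.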

Assay [12] is described as follows: ATG_RORE_CIS: Attagene CIS-FACTORIAL HepG2 Assay for human RAR-related Orphan Receptor Element (RORE) (AID 2282959). The note with it: HepG2 Attagene cis-factorial RORE reporter, mRNA; actives raise or lower the signal. In outline:
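A 24-hour exposure of transfected HepG2 hepatoma cells precedes RNA isolation and reporter RT-PCR. Labeled products are digested with HpaI and resolved by capillary electrophoresis, with gain or loss of signal scored relative to DMSO.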

Assay [13] in a line: ATG_Sox_CIS: Attagene CIS-FACTORIAL HepG2 Assay for human SRY-box transcription factor (SOX) (AID 2282960). The note with it: HepG2 Attagene cis-factorial SOX reporter, mRNA; actives raise or lower the signal. The gist of the method: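 HepG2, cis reporter units, 24 h exposure. Reporter mRNA: RT-PCR → FAM labelling → HpaI → CE fluorescence. Bidirectional fit vs DMSO.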
For assay [14], the target named is Transcription factor Sp1 (Homo sapiens) (UniProt P08047). The assay is described as follows: ATG_Sp1_CIS: Attagene CIS-FACTORIAL HepG2 Assay for human Specificity Protein 1 (Sp1) (AID 2282961). The note with it: HepG2 Sp1 cis-reporter transcription, actives raise or lower the signal. The gist of the method: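 Liver-derived HepG2 cells, cis-element reporter library, 24 h treatment; RNA isolated, cDNA amplified with reporter-specific primers, FAM-labeled fragments sized on capillary analyzer. DMSO baseline, bidirectional curve fit.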
Sequence of Transcription factor Sp1 (Homo sapiens) (P08047 whole entry, looked up, the tested form may be a part): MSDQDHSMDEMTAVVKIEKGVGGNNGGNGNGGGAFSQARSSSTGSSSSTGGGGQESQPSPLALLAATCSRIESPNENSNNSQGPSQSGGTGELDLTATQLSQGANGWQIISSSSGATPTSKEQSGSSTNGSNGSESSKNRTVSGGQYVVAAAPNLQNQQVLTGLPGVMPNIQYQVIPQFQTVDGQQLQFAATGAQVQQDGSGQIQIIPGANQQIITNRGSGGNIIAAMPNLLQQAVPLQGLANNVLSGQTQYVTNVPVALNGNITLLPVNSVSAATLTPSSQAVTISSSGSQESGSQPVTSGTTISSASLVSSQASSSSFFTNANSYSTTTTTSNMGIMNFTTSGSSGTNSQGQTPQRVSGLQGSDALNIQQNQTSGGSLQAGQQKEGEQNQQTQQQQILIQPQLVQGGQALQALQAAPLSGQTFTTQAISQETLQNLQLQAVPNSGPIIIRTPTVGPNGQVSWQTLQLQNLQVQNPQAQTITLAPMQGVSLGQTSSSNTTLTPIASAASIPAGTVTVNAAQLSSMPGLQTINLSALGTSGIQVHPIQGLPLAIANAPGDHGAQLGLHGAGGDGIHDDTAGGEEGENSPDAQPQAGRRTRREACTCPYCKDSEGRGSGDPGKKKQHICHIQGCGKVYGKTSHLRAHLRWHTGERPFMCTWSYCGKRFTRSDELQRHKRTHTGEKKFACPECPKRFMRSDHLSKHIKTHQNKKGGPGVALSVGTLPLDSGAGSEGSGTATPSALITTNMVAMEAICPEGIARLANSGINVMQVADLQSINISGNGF

The nature of assay [15]: ATG_SREBP_CIS: Attagene CIS-FACTORIAL HepG2 Assay for human Sterol Regulatory Element Binding (SREBP) (AID 2282962). The note with it: HepG2 Attagene cis-factorial SREBP reporter, mRNA; actives raise or lower the signal. The gist of the method: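 Endogenous SREBP activity read as cis-element-driven reporter transcript in transiently transfected HepG2, 24 h post-dosing; quantified via RT-PCR plus capillary electrophoresis of fluorescent fragments. Gain or loss of signal fitted relative to DMSO baseline.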

Assay [16] deals with Signal transducer and activator of transcription 3 (Homo sapiens) (UniProt P40763). Put plainly: ATG_STAT3_CIS: Attagene CIS-FACTORIAL HepG2 Assay for human Signal Transducer and Activator of Transcription 3 (STAT3) (AID 2282963). The note with it: HepG2, Attagene cis-factorial STAT3 reporter transcription; actives raise or lower the signal. The gist of the method:
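Readout: fluorescent reporter mRNA fragments resolved by capillary electrophoresis. Setup: HepG2 transfected with MRTUs reporting endogenous transcription-factor activity, dosed 24 h. Gain or loss of signal fitted bidirectionally against DMSO control.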

The nature of assay [17]: ATG_TA_CIS: Attagene CIS-FACTORIAL HepG2 Assay for human TA Basal Promoter (AID 2282964). The note with it: HepG2 Attagene CIS-factorial TA basal promoter reporter; actives raise or lower the signal. In outline:
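HepG2 cells transiently transfected with multiple reporter units under cis promoter elements, reporting endogenous transcription factor activity; this endpoint tracks the TA basal promoter as background control. Reporter mRNA after 24 h dosing measured by RT-PCR/capillary electrophoresis; bidirectional fits versus DMSO.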

The nature of assay [18]: ATG_PXRE_CIS: Attagene CIS-FACTORIAL HepG2 Assay for human Pregnane X Receptor Element (PXRE) (AID 2282957). The note with it: HepG2 Attagene CIS-FACTORIAL PXRE reporter, mRNA; actives raise or lower the signal. The gist of the method: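 Read-out: fluorescence of reporter-specific RT-PCR products resolved by capillary electrophoresis, fitted bidirectionally relative to DMSO. Human HepG2 liver cells carried transfected cis-promoter reporter units and were exposed to chemicals for 24 h.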

Assay [19] has as its target Hepatocyte nuclear factor 6 (Homo sapiens) (UniProt Q9UBC0). The assay is described as follows: ATG_HNF6_CIS: Attagene CIS-FACTORIAL HepG2 Assay for human Hepatocyte Nuclear Factor 6 (HNF6) (AID 2282952). The note with it: HepG2 Attagene cis-factorial HNF6 reporter transcription; actives raise or lower the signal. In outline:
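Readout: fluorescent reporter-transcript fragments resolved by capillary electrophoresis after RT-PCR, reflecting endogenous factor activity in transfected HepG2. Exposure 24 h. Gain or loss of signal fitted bidirectionally against DMSO.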

Calls of active or inactive are those of the source. The calls were made as follows: active = hit-call score of the fitted dose curve at least 0.9, where 1 is the maximum; inactive = score below 0.9.

A word on the AC50: it is the concentration at which the activity in the assay is half-maximal.

Sequence of Signal transducer and activator of transcription 3 (Homo sapiens) (P40763 whole entry, looked up, the tested form may be a part): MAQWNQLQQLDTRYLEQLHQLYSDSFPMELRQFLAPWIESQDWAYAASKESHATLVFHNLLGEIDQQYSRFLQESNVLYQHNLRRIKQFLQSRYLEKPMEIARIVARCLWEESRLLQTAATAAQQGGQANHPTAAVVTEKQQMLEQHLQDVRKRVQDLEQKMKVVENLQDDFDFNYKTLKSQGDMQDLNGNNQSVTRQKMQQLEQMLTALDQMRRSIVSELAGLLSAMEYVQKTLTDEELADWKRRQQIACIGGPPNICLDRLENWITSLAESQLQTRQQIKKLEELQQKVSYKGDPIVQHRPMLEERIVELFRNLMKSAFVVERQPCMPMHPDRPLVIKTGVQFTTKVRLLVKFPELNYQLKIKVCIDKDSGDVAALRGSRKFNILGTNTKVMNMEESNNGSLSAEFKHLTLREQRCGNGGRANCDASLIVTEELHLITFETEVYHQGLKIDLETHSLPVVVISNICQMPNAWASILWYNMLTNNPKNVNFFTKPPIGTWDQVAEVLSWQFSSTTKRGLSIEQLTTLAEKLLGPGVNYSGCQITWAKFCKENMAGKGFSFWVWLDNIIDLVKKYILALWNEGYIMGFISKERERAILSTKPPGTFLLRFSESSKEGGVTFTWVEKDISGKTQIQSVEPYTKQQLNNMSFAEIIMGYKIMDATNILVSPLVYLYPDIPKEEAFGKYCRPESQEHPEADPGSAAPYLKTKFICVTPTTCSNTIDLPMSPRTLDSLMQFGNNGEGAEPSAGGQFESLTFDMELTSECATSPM
Sequence of Heat shock factor protein 1 (Homo sapiens) (Q00613 whole entry, looked up): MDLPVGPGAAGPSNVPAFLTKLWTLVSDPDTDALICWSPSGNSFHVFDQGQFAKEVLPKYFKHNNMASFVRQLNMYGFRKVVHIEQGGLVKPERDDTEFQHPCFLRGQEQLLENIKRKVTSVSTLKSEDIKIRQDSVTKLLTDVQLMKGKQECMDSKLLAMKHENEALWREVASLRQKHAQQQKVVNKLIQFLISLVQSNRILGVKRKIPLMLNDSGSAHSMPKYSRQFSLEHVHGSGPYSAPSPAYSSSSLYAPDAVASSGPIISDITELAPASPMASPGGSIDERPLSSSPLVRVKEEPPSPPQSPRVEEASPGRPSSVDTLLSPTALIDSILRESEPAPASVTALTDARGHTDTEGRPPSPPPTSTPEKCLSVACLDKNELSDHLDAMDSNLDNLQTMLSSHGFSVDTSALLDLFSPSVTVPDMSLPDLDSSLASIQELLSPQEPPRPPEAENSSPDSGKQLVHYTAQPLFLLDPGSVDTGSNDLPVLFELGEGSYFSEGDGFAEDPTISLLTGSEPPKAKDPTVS
Sequence of Paired box protein Pax-6 (Homo sapiens) (P26367 whole entry, looked up): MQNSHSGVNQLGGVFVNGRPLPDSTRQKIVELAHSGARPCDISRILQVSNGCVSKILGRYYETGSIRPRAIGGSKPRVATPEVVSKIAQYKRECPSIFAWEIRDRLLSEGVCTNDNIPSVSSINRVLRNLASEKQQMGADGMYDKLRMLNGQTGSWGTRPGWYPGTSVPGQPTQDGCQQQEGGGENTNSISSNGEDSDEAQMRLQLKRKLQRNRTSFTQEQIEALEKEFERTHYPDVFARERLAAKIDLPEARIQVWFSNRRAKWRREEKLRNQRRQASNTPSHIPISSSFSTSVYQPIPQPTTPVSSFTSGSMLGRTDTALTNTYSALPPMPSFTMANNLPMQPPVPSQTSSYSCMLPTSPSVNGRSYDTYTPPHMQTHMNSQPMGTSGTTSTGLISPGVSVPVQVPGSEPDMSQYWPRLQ
Sequence of Hypoxia-inducible factor 1-alpha (Homo sapiens) (Q16665 whole entry, looked up): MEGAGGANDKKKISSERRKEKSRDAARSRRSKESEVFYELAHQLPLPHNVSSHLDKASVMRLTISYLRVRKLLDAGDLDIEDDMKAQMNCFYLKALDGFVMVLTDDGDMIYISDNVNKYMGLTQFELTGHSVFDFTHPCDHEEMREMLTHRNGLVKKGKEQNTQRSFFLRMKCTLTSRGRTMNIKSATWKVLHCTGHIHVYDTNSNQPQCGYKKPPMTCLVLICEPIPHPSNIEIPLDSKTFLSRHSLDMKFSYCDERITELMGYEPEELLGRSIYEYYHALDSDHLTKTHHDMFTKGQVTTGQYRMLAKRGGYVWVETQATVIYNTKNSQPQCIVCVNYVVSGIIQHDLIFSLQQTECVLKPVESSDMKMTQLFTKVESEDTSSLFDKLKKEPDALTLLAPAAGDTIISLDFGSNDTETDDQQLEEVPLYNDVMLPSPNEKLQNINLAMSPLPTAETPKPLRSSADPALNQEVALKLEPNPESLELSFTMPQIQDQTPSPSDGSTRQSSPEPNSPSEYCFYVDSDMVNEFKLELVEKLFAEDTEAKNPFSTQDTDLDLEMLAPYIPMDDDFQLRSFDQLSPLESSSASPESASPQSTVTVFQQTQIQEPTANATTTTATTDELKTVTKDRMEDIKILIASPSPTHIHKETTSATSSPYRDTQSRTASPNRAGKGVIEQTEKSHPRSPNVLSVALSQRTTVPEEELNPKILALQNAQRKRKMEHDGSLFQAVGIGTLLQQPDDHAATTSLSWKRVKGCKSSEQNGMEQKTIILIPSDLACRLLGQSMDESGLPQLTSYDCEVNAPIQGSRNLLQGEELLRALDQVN
Sequence of Hepatocyte nuclear factor 6 (Homo sapiens) (Q9UBC0 whole entry, looked up, the tested form may be a part): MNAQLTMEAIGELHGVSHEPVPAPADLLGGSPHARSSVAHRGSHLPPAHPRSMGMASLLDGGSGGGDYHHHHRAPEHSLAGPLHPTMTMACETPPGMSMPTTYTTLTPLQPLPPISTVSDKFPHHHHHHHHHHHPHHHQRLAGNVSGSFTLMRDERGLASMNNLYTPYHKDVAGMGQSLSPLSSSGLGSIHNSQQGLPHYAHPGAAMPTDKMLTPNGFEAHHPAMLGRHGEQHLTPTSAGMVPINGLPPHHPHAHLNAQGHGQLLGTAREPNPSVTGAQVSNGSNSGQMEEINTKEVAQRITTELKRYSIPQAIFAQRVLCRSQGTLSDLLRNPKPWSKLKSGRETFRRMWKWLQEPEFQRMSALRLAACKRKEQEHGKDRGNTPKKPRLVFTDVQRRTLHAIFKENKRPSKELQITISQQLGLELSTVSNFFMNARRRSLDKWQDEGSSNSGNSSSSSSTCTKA

In the case of `COc1ccc(S(=O)(=O)N2C(=O)[C@@](c3ccccc3OC)(N3C[C@H](O)C[C@H]3C(=O)N(C)C)c3cc(Cl)ccc32)c(OC)c1`, the AC50 in [1] was 125 µM (active); in assay [2], 147 µM (active); in [3] it was 49.9 µM (active); in [4] it was 133 µM (active); in assay [6] it was 25.2 µM (active); in [7], 149 µM (active). The AC50 was 45.5 µM (active) in assay [8]; 17.1 µM (active) in assay [9]; 64.1 µM (active) in [10]; 76.8 µM (active) in [11]; 28.5 µM (active) in assay [12]; 122 µM (active) in assay [13]. In assay [17], the AC50 was 46.6 µM (active). The molecule was classed as inactive in assay [5], in assay [14], in assay [15] and in assay [16].
On to `NCC1(Cc2noc(=O)[nH]2)CCCCC1`, for which the result in [1], in assay [3], in assay [4], in assay [5], in [6] and in assay [7] was inactive. Further, the call in assay [8], in [9], in assay [10], in [18], in [11] and in assay [12] was inactive. Besides, the call in [13], in assay [14], in assay [15], in [16] and in assay [17] was inactive.
For the molecule `Oc1ccc2c(c1)OC[C@@H](N1CCC(O)(c3ccc(F)cc3)CC1)[C@H]2O`, the outcome in [1], in [2], in assay [3], in assay [4], in assay [5] and in assay [6] was inactive. Further, the result in assay [7], in [11], in assay [13], in assay [14], in assay [15] and in [16] was inactive. The result in assay [17] was inactive. The AC50 is 57.2 µM (active) in [8]; 43.2 µM (active) in assay [9]; 63.7 µM (active) in assay [10]; 13.7 µM (active) in [18]; 50 µM (active) in [12].
As for `CCCCCCC(=O)OCC`, the outcome in assay [1], in assay [3], in assay [4], in assay [5], in assay [6] and in [19] was inactive. Besides, the outcome in assay [7], in assay [8], in assay [9], in assay [10], in assay [11] and in assay [12] was inactive. Further, the molecule was called inactive in [13], in assay [14], in assay [15], in assay [16] and in assay [17]. In addition, in [18], the AC50 is 30.1 µM (active).

(Values after PubChem BioAssay (EPA / NIEHS).)
